In PubChem BioAssay (NCATS):
Inconclusive results are not listed. Entries that show only a call come without a potency. Calls of active or inactive are those of the source. Calls come from the whole dose curve; as a rule, active = well fitted inhibition curve with a large enough effect; inconclusive = small, poorly fitted or top-dose-only effect; inactive = no such curve, though single readings can be large or run the other way.

What was measured:
[1] = tested on: Zika virus NS2B-NS3 protease (unlinked complex); assay: Primary screen GU Rhodamine qHTS for Zika virus inhibitors: Unlinked NS2B-NS3 protease assay (AID 1347159); note: nearly all actives have a fitted effect of over 60% in size
Summary of the method: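 Percent inhibition derives from the 15-min fluorescence change (ex 480, em 540 nm), normalized to no-enzyme and no-inhibitor wells. Reactions contained 25 nM NS2B-NS3 complex and 1.5 microM substrate in 10 mM Tris-HCl pH 8.0.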

[2] = tested on: Zika virus NS2B-NS3 protease (linked construct); assay: Primary screen NINDS Rhodamine qHTS for Zika virus inhibitors (AID 1347160); note: nearly all actives have a fitted effect of over 55% in size
Summary of the method: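 In 10 mM Tris-HCl pH 8.0 containing 0.01% Tween 20, linked NS2B-NS3 protease (25 nM final) is exposed to test compounds for 15 min. Cleavage of 1.5 microM Rhodamine110 substrate is tracked by fluorescence over 15 min.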

Row | Compound | Potency [1] | Potency [2] | activity change, negative = inhibition [1] | activity change, negative = inhibition [2]
1 | CC(=O)OC(CSC1CCC(=O)OC(C)CCC(=O)C1)C(=O)O (stereo not drawn) | inactive | inactive |  | 
2 | CC1=CC(=O)C2C(C)(C)CC(O)CC2(C)C1CO (stereo not drawn) | inactive | inactive |  | 
3 | CCNC(=O)[C@H]1O[C@H](n2cnc3c(NCC(c4ccccc4)c4ccccc4)nc(C(=O)NCCNC(=O)NC4CCN(c5ccccn5)CC4)nc32)[C@H](O)[C@@H]1O | inactive | inactive |  | 
4 | COc1cc2c(cc1O)C1(Cc3ccc4c(c3C1=O)OCO4)N(C)CC2 (stereo not drawn) | inactive | inactive |  | 
5 | C=C1CC2C3(C)C(O)CC(=O)C(C)(C)C3C(OC(C)=O)C(OC(C)=O)C2(C)C2C(=O)OC(C)(C(=O)OC)C(=O)C12C (stereo not drawn) | inactive | inactive |  | 
6 | COc1cc2c(cc1O)C1(OC)Cc3ccc4c(c3C1N(C)CC2)OCO4 (stereo not drawn) | inactive | inactive |  | 
7 | Cc1nnc(C(C)C)n1C1CC2CCC(C1)N2CC[C@H](NC(=O)C1CCC(F)(F)CC1)c1ccccc1 (stereo partly drawn) | inactive | inactive |  | 
8 | OC[C@H]1O[C@@H](n2cnc3c2NC=NC[C@H]3O)C[C@@H]1O | inactive | inactive |  | 
9 | C[C@@H]1O[C@@H](O[C@H]2[C@H](OC(=O)C34CCC5(C)C(=CCC6C7(C)CC(O)C(O[C@@H]8O[C@H](C(=O)O)[C@@H](O)[C@H](O)[C@H]8O)C(C)(C(=O)O)C7CCC65C)C3CC(C)(C)CC4O)O[C@H](C)[C@@H](O)[C@@H]2O)[C@H](O)[C@@H](O[C@@H]2OC[C@](O)(CO)[C@H]2O[C@@H]2O[C@H](CO)[C@@H](O)[C@H](O)[C@H]2O)[C@H]1O (stereo partly drawn) |  |  | 4.07% [at 19.1 µM] (inactive) | -17.8% [at 10.7 µM] (inactive)
